Assay results from PubChem BioAssay AID894 (National Center for Advancing Translational Sciences (NCATS), 2007).
Several values for one entry are separate records, joined by “and”; a condition that tells them apart may be missing. Equal entries are not always repeated. Out of some 150,000 compounds screened, about 6,500 (4.3%) were called active. Another 12% or so got no clear call; they are omitted. The sample holds actives, similar compounds and a random draw of the others, so the mix is not that of the screen. Some structures have more than one record in an assay (separate samples or runs), and their calls can disagree. Values without a mark were called inactive. The call rests on the fitted dose curve; in most records, active means well fitted inhibition curve with a large enough effect (not every such curve was filed as active); inconclusive means small, poorly fitted or top-dose-only effect, or another doubt; inactive means no such curve, though single readings can be large or run the other way.

molecular target: 15-hydroxyprostaglandin dehydrogenase [NAD(+)] (Homo sapiens) (UniProt P15428); test: qHTS Assay for Inhibitors of HPGD (15-Hydroxyprostaglandin Dehydrogenase); conditions: purified HPGD, NADH fluorescence kinetic, PGE2 substrate; activity change, negative = inhibition: hits give low values
Sequence (P15428 whole entry, looked up): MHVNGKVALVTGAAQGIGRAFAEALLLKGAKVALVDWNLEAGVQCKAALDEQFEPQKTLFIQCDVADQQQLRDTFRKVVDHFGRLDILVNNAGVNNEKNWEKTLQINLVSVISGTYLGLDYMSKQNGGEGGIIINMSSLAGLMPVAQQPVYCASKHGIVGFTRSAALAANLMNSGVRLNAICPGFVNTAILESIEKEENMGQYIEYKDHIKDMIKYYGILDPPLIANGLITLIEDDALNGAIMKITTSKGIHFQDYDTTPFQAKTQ
Method in brief: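 20 nM HPGD preincubated 15 min at room temperature with compound in 50 mM Tris-HCl pH 8, 0.01% Tween 20. Started with 1 mM NAD+ and 30 uM prostaglandin E2; NADH fluorescence (360/450 nm) read 5 times over 30-s intervals, last minus first.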
On the % scale 0 is the no-effect control and ±100 the full control effect; potency means the concentration at half of the fitted maximal effect.

First: CC1CCCN(CCOCCOc2ccccc2-c2ccccc2)C1 (configuration not stated)
Second: CN(Cc1ccccc1)C(=O)COc1ccccc1
The activity change, negative = inhibition of the first is higher: -3.59% for the first, -21.3% for the second.

Going from `COC(=O)N1C(/C=C/C=C/c2ccc(OC)cc2)=Cc2ccccc2C1CC(C)=O` (configuration not stated) to `COc1ccc(CC(=O)Nc2ccc(C(=O)NC(C)(C)C)cc2)cc1`, the activity change, negative = inhibition rises from -15% to -10.9%.

First: CC1CCN(c2ccc(C(=O)Nc3nnc(C4CC4)s3)cc2[N+](=O)[O-])CC1
Second: CN(C)S(=O)(=O)c1ccc(N2CCCC2=O)c([N+](=O)[O-])c1
The activity change, negative = inhibition of the first is lower: -7.37% for the first, -7.1% for the second.

Going from `CC(NC(=S)Nc1ccccc1)C1COc2ccccc2O1` (configuration not stated) to `Cc1c(NC(=O)Nc2ccccc2)cccc1[N+](=O)[O-]`, the activity change, negative = inhibition falls from -1.93% to -4.65%.

Compared with `COc1cc(OC)nc(N/N=C(\c2ccccc2)c2ccncc2)n1`, `CCC1(C(=O)c2ccccc2)C(c2cccc([N+](=O)[O-])c2)C1(C(=O)OC)C(=O)OC` (configuration not stated) is higher in activity change, negative = inhibition: -10.6% for the first, -4.68% for the second.

Going from `COc1ccc(Br)cc1CN(C)CC(=O)Nc1cc(Cl)cc(Cl)c1` to `Cc1cc(C(=O)Nc2c(C)n(C)n(-c3ccccc3)c2=O)cs1`, the activity change, negative = inhibition rises from -12.1% to -6.25%.

Compared with `COC(=O)c1c(NC(=O)CN2C(=O)NC(CCc3ccccc3)C2=O)sc2c1CCCCC2` (configuration not stated), `N=C1C(=O)OCC1c1ccccc1NC(=O)CN1CCCCC1` (configuration not stated) is higher in activity change, negative = inhibition: -23.3% for the first, -11.6% for the second.

Going from `CCC(CC)C(=O)Nc1cccc(C(=O)N2CCCC2)c1` to `O=C(O)c1cccc(N2C(=O)Nc3ccccc3N2O)c1`, the activity change, negative = inhibition rises from -4.19% to -2.37%.

Compared with `CC1=C[C@H]2Cc3cc(C)cc(C)c3S(=O)(=O)[C@@H]2C=C1`, `CCCC(C)C(=O)OCC(=O)Nc1c(Br)cc(C)cc1Br` (configuration not stated) is higher in activity change, negative = inhibition: -8.5% for the first, -2.73% for the second.

Going from `C=C(C(C)=O)C(O)c1ccc([N+](=O)[O-])cc1` (configuration not stated) to `CC(Cc1ccccc1)C(=O)N(C)Cc1ccccc1` (configuration not stated), the activity change, negative = inhibition rises from -15.8% to -12.5%.

First: CCCSc1nc2[nH]ncc2c(=O)[nH]1
Second: CCN(C(=O)COc1cccnc1[N+](=O)[O-])C1CCS(=O)(=O)C1 (configuration not stated)
The activity change, negative = inhibition of the first is lower: -15.8% for the first, -10.7% for the second.

`CN(Cc1ccccc1)C(=O)CCc1ccccc1` showed an activity change, negative = inhibition of -14.5%.

With `Cc1c(Cl)cccc1NC(=O)Nc1ccc(C(=O)N2CCCC2)cc1` the Potency was 14.1 µM (active).
In the case of `Cc1ccc(O)c(-c2cc(C(=O)Nc3c(C)n(C)n(-c4ccccc4)c3=O)[nH]n2)c1`, the Potency is reported as 20 µM (active).
`CC(Cc1ccccc1)C(=O)N(C)Cc1ccccc1` (configuration not stated) was tested, and the Potency was 5.01 µM (active).

With `Cc1c(NC(=O)c2cccnc2)c(=O)n(-c2ccccc2)n1C` the activity change, negative = inhibition was 4.69% and -0.99%.
